Here are results for six compounds from PubChem BioAssay.

SMILES strings stand for the structures. Where “and” joins values, the source holds several entries; their conditions need not be identical. Equal entries are not always repeated. Results filed as inconclusive are left out. For part of these data: Potency and affinity values are given separately. Calls of active or inactive are those of the source. Unless noted, no rule for the calls is given here.

The nature of assay [1]: hESC survival regulators, cell-based (AID 493140).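 Also: cells exposed to compounds for four days before counting.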 The following applies: human embryonic stem cell survival screen; stronger effect = higher value.
The nature of assay [2]: liver-stage malaria parasite growth inhibition, primary screen, cell-based, HepG2, luciferase luminescence, HepG2 viability (AID 624349; in the data active = parasite load remaining mostly below about 12%, no sharp cut-off; inactive = mostly above about 10%;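 also: 100% = mean of DMSO negative control wells on the same plate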). Conditions: P. berghei liver stage in HepG2, luciferase luminescence, concentration not given here; parasite load remaining: stronger effect = lower value; viability: measured here: HepG2 viability without parasites.
Assay [3] can be described thus: sensitizers of A549 cells to miR-34 induction, primary screen, imaging, A549 dox-inducible miR-34, nuclei and caspase counts (AID 1347080;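 active = compounds whose cell count with miR-34 switched on is under 0.7 times the count with it off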). Conditions: A549 miR-34 inducible, Hoechst nuclei count, 48 h.
The target in assay [4] is NAD(+) hydrolase SARM1 (Homo sapiens) (UniProt Q6SZW1). Description: SARM1 TIR NADase inhibitors, cell lysate, NAD-Glo luminescence (AID 1508614;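 active = compound whose remaining NAD level is above about 45 nM, limit read from the data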;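 also: higher remaining NAD means stronger inhibition of SARM1 NADase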). The following applies: SAM-TIR HEK293T lysate NADase, at 1 µM, stronger effect = higher value.
NAD(+) hydrolase SARM1 (Homo sapiens), sequence (Q6SZW1 whole entry, looked up, the tested form may be a part): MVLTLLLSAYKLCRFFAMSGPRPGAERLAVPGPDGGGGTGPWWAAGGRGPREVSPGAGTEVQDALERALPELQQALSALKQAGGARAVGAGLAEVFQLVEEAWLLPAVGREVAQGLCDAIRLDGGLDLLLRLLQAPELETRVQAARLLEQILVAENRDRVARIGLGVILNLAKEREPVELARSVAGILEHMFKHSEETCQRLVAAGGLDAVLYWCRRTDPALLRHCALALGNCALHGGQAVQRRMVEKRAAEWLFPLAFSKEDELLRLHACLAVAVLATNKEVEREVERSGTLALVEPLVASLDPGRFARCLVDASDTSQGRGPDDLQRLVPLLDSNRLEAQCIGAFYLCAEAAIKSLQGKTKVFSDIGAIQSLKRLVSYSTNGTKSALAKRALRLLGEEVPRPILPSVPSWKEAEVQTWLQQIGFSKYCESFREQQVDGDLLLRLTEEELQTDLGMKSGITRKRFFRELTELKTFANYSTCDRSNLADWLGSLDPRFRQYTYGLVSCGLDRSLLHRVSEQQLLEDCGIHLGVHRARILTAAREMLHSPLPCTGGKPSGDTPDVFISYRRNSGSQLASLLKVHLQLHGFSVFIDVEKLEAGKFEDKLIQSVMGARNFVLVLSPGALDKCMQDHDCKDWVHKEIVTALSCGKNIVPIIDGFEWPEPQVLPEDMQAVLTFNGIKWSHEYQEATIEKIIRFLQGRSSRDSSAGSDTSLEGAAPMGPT
The target of assay [5] is Mitogen-activated protein kinase 7 (Homo sapiens) (UniProt Q13164). Description: ERK5 transactivation activators in reporter cells, primary screen, cell-based, HTS (AID 1508626;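 active = luciferase signal above three times the same-plate solvent-only control wells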;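 also: luciferase driven by Gal4-ERK5 fusion binding five Gal4 sites before minimal TATA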). The following applies: HeLa Gal4-ERK5 transactivation, 18 h, at 5 µM, stronger effect = higher value.
Mitogen-activated protein kinase 7 (Homo sapiens), sequence (Q13164 whole entry, looked up, the tested form may be a part): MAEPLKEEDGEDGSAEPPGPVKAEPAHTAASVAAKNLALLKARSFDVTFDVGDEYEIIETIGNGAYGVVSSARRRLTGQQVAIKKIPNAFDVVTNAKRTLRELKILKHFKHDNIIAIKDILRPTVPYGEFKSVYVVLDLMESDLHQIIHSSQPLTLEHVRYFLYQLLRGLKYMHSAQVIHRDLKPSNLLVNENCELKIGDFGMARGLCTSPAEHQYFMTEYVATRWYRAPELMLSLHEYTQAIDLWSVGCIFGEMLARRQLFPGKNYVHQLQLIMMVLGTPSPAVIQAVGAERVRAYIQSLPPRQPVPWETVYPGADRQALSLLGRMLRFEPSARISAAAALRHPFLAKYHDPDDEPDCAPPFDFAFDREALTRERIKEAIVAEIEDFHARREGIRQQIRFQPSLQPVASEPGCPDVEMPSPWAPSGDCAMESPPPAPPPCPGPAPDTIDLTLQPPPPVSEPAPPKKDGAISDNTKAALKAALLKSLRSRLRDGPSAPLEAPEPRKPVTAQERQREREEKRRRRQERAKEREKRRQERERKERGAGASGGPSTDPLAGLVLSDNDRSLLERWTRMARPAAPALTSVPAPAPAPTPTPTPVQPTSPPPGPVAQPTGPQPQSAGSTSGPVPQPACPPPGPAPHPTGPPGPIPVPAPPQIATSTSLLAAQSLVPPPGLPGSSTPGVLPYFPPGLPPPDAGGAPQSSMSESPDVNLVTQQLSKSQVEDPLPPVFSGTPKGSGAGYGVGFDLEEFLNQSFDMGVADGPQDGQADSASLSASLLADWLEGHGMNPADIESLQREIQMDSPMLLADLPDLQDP
Assay [6] can be described thus: polyglutamine-triggered caspase-3 activation inhibitors, cell-based (AID 1583). The following applies: polyglutamine-induced caspase-3 activation, cell assay; stronger effect = higher value;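 tested at 10 µM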.
Assay [7] is described as follows: suppressors of polyQ aggregation in yeast, 75Q-TubU reporter (AID 1593). Conditions: Yeast 75Q polyglutamine aggregation reporter.
Assay [8] is described as follows: rescue of polyQ-huntingtin neuronal dysfunction in worms, whole organism, C. elegans mechanosensory neurons, N-terminal huntingtin (AID 1599). The following applies: touch response, stronger effect = higher value.
Assay [9] can be described thus: inhibitors of mitochondrial cytochrome c release, biochemical, purified mitochondria (AID 1603).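 Also: mouse liver mitochondria challenged with calcium chloride; signal normalized to the plate average as 100%.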 Conditions: stronger effect = lower value.
The nature of assay [10]: inhibitors of polyQ protein aggregation (AID 1604). Conditions: polyglutamine-induced protein aggregation inhibition assay; stronger effect = higher value; tested at 2.5 µM.
A short description of assay [11]: enhancers of glutamate uptake in motor neurons, MN-1 cell line (AID 1612).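 Also: tested at 1 µM final; 0% = mean of DMSO vehicle wells on each plate; positive means more glutamate uptake than control and negative means less.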 The following applies: MN-1 motor neuron cells, stronger effect = higher value.
Assay [12] is described as follows: reducers of polyQ inclusions in PC12 cells, cell-based, NGF-treated PC12, GFPQ80 (AID 1614).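 Also: lower means fewer inclusions and 0 means no inclusions at all.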 Conditions: PC12 NGF-treated GFP-polyQ80 inclusion reduction.
Assay [13] in a line: suppressors of polyglutamine aggregation in yeast, 75Q-TubH (AID 1616). Conditions: S. cerevisiae 75Q-TubH polyglutamine aggregation suppression; stronger effect = higher value.
The nature of assay [14]: kinase inhibitors against Plasmodium liver-stage infection, cell-based, known kinase inhibitor set, luminescence, hepatoma host viability (AID 624392).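 Also: infected cells incubated roughly two days before readout.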 The following applies: Plasmodium liver stage in hepatoma cells, luciferase luminescence, concentration not given here; liver cell % of control: measured here: host liver cell viability; parasite % of control: stronger effect = lower value.

Assay [15] in a line: survival rescue of mitochondrial mutant cells in low glucose, primary screen, MELAS cybrids, Rieske KO mouse fibroblasts, CellTiter-Glo (AID 1508586;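 active = mean z-score across replicates of 1.96 or higher in either the MELAS or the Rieske mutant cell line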;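 also: z relative to plate mean and SD of compound and empty wells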).
Assay [16] can be described thus: protection against mutant huntingtin cytotoxicity, PC12 cells, LDH release (AID 1610). Conditions: PC12 mutant huntingtin toxicity, final LDH at 4 uM, stronger effect = lower value.
Assay [17] can be described thus: circadian clock period modulators, cell-based, LOPAC library, luminescence reporter (AID 2774).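 Also: values are relative to mean of DMSO wells on each plate.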 The following applies: circadian reporter cells, at 7 µM, actives lie on both sides.
In assay [18] the test system is Hepatitis C virus NS3 helicase. The experiment in a line: HCV NS3 helicase inhibitors, primary screen, biochemical, fluorescence polarization, LOPAC1280 library (AID 687035; in the data active = inhibition above about 37%). The following applies: Purified HCV NS3 helicase, Cy5-dT15 ssDNA binding fluorescence polarization; stronger effect = higher value; concentration not given here.
The nature of assay [19]: Cy5 fluorescence quenching or enhancement artefacts, artefact control for HCV NS3 helicase inhibitor project, biochemical, LOPAC1280 (AID 687037). Conditions: Cy5-DNA-NS3h complex fluorescence interference counterscreen.
The nature of assay [20]: viability rescue of complex I mutant cybrids, primary screen, cell-based, galactose medium, ATP luminescence (AID 1645843;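 active = z-score of at least 1.8 in each of two replicates, scored against plate mean and spread of sample wells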;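 also: positive z means more ATP and so rescue of galactose-driven cybrid death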). Conditions: complex I mutant cybrid cells, 72 h, stronger effect = higher value.
Where [21] appears, read: stronger effect = lower value, cell number ratio, induced over uninduced.
The mark [22] stands for this setting: measured here: relative caspase fold change +Dox/-Dox.
[23] abbreviates: measured here: total cells with miR-34 induction, stronger effect = lower value.
Where [24] appears, read: measured here: total cells without miR-34 induction.
[25] abbreviates: MELAS cybrid survival, CellTiter-Glo 48 h, stronger effect = higher value.
Setting [26] is: Rieske KO mouse fibroblast survival, CellTiter-Glo 72 h.

On to `Cn1nnnc1SCC1=C(C(=O)O)N2C(=O)[C@@H](NC(=O)[C@H](O)c3ccccc3)[C@H]2SC1`, for which the survival in assay [1] is 7.33 (inactive). Besides, in assay [2], the parasite load remaining was 73.2% (inactive). Moreover, the viability in assay [2] was 97.6%. Moreover, the values for the fold change in assay [3] (setting [21]) and in assay [3] (setting [22]) were 0.871 (inactive) and 1.18, respectively. The figures for the cell count in assay [3] (setting [23]) and in [3] (setting [24]) were 9300 and 10700, respectively. Also, the remaining NAD in [4] was 10 nM (inactive). Besides, in [5], the luciferase signal was 36 AU (inactive).
Regarding `COc1ccc(C(=O)c2ccc(C)cc2)c(O)c1`, the results for the fold change in [3] (setting [21]) and in [3] (setting [22]) were 0.81 (inactive) and 1.2, respectively. Further, the cell count in assay [3] (setting [23]) was found to be 4460; in assay [3] (setting [24]), 5510. Further, in [4], the remaining NAD is 10 nM (inactive).
Consider `CC1(C)S[C@@H]2[C@H](NC(=O)[C@@H](N)c3ccc(O)cc3)C(=O)N2[C@H]1C(=O)O`, for which, in [6], the inhibition came out at 1.98%. In assay [7], the score came to 1.39. Besides, in [8], the rescue above control is 1.27. The cytochrome c release ratio in [9] was determined as 1.03. Moreover, the inhibition of aggregation in assay [10] was 54.5%. For the same compound, the glutamate uptake change in assay [11] amounted to 1.23%. This compound also displayed an inclusion score in [12] of 2. The aggregation suppression score in [13] was found to be 1.15. Besides, the parasite load remaining in [2] was 98.1% (inactive) and 66.2% (inactive). The viability in [2] is 75% and 90.3%. The fold change was 0.918 (inactive) in assay [3] (setting [21]) and 1.48 in assay [3] (setting [22]). For the same compound, the cell count in [3] (setting [23]) is 11000; in assay [3] (setting [24]), 12000.
Take `Cc1cc(Nc2nc(NC(C)c3ccc(F)cc3)c(C#N)cc2F)n[nH]1` (stereo not given): in [14], the liver cell % of control was 55.1% and 77.3% and 95.6%. Besides, in [14], the parasite % of control is 1.2% (inactive) and 12.7% (inactive) and 40% (inactive). For the same compound, the figures for the fold change in [3] (setting [21]) and in [3] (setting [22]) were 1.16 (inactive) and 0.511, respectively. Further, the cell count in [3] (setting [23]) was determined as 1300; in assay [3] (setting [24]), 1120. For the same compound, the z-score in assay [15] (setting [25]) was 2.18 (active); in assay [15] (setting [26]) it was -3.18.
On to `CC1CCN(C(=O)CC#N)CC1N(C)c1ncnc2[nH]ccc12` (stereo not given), for which the liver cell % of control in [14] is 104% and 99.8%. Moreover, the parasite % of control in assay [14] is 80.9% (inactive) and 77.3% (inactive) and 45.5% (inactive). In addition, the fold change was 0.908 (inactive) and 0.927 (inactive) in assay [3] (setting [21]); 0.692 and 0.73 in assay [3] (setting [22]). The cell count in assay [3] (setting [23]) was 9120 and 9790; in assay [3] (setting [24]) it was 10000 and 10600. The z-score in assay [15] (setting [25]) is -0.285 (inactive) and -0.386 (inactive); in [15] (setting [26]) it was -0.101 and -0.511.
As for `CCCCCCCCCCCCCCCCCC(=O)OC(CC(=O)O)C[N+](C)(C)C` (stereo not given), the inhibition in [6] is -2.46%; in assay [18], -2% (inactive). The same compound had a score in assay [7] of 0.53. The compound further showed a rescue above control in [8] of 6.57. The cytochrome c release ratio in assay [9] was 4.04. In assay [10], this compound returned an inhibition of aggregation of 52.4%. The compound also yielded a normalised LDH release in assay [16] of 0.986. Also, in [11], the glutamate uptake change was -11.2%. The same compound yielded an aggregation suppression score in assay [13] of -0.125. Moreover, the period change in [17] is -0.05 h (inactive). The fluorescence ratio (interference) in assay [19] is 1 (inactive). Besides, the results for the fold change in assay [3] (setting [21]) and in [3] (setting [22]) were 0.979 (inactive) and 0.6, respectively. Moreover, the cell count in [3] (setting [23]) turned out to be 4490; in assay [3] (setting [24]), 4590. Besides, the z-score in assay [20] was -1.38 (inactive).
